aSyn 5UTR act = Activators via SNCA 5'UTR binding, MLPCN; alpha-synuclein 5'UTR reporter, activators screen; AID 1814; activity score, % (tested at 7.5 µM), hits read low; 300,000 compounds, 7.1% hits; in the data active = activity score below about -60%
Starred values were filed as active, the others as inactive. Not all results are given here.

SMILES	aSyn 5UTR act
Cc1ccsc1CN(C)C(=O)C1CCC(=O)N(CCc2cccc(F)c2)C1 (configuration not stated)	-91*
C/C(=N\NC(=S)Nc1ccccc1)C1Cc2ccccc2C(=O)O1 (configuration not stated)	-154*
Cc1cc(C(=O)Nc2sc3c(c2C#N)CCC3)no1	-107*
C=CCn1c(O)c(N=NC(=S)Nc2ccc(OC)cc2)c2ccccc21	84
CC(C)c1cc(C(=O)Nc2cc(Br)ccc2O)no1	-291*
CC(C)CCNC(=O)C(=O)NC1CCCC1	-134*
O=C(NCCSc1ccccn1)c1ccc(Cl)cc1Cl	-93*
CCOc1ccc(CCNC(=O)c2nnn(CC(=O)Nc3ccc(C)cc3)c2N)cc1OCC	-71*
COc1ccc(-c2ccc(-c3noc(C)n3)c(OC)n2)cc1	-146*
O=C(/C=C/Nc1ccccc1Br)c1ccccn1	114
CCn1c(COc2ccc(C)cc2)nc2ccccc21	-126*
COC(=O)c1ccc(N=NNc2ccc(C(=O)OC)cc2)cc1	-86*
CCOC(=O)c1c(C)[nH]c(N=Nc2ccc(C)cc2)c1C	-271*
Cc1cc(NC(=O)C(C)C)n(-c2nc3ccccc3s2)n1	-78*
Cc1[nH]cnc1C(=O)N/N=C/c1c(Cl)cccc1Cl	-73*
O=C(NC1CCCCC1)c1cc(-c2ccc(O)cc2)on1	-153*
CCOC(=O)Nc1nnc(-c2ccc(OC)cc2)s1	-65*
CSCc1c(C(=O)NC2CCCc3ccccc32)oc2ccccc12 (configuration not stated)	51
Nc1ccccc1SC1CC(=O)N(c2ccc3c(c2)OCCO3)C1=O (configuration not stated)	-78*
COc1ccc(-c2cc(-c3ccc(C)cc3)n[nH]2)c(O)c1	-144*
COc1ccc(N/N=C(/N=Nc2nc(C)cc(=O)[nH]2)c2ccccc2)cc1	85
CCOC(=O)c1ccccc1NC(=O)CSc1ccc(-c2ccccn2)nn1	69
COc1ccccc1C(=O)N/N=C(\C)c1ccc(NC(=O)Cc2ccccc2)cc1	-104*
Cc1cc(C(=O)CSc2ccccc2)cc(C)c1O	-160*
Cc1nn(C(C)(C)C)c(C)c1/C=N/OC(=O)Nc1ccc(Cl)cc1	94
SMILES	aSyn 5UTR act
C/C(CC(=O)Nc1cc(C)ccn1)=N\NC(=O)C(=O)Nc1cccc(C)c1	-74*
Cc1ccc(NC(=O)Nc2cnccn2)cc1	-118*
CCCS(=O)(=O)c1nc(S(=O)(=O)c2ccc(C)cc2)c(N2CCC(C(N)=O)CC2)s1	-75*
[O-][n+]1c2cc(C(F)(F)F)ccc2c2n1CCN=C2c1ccc(Cl)cc1	-65*
O=C(CCc1nnc(-c2ccccc2)o1)NC1CCCCC1	-66*
O=C(COC(=O)CCc1nc2ccccc2s1)Nc1nc(-c2ccccc2)cs1	-84*
Cc1cc(NC(=O)c2ccc(NC(=O)C3CCCO3)cc2)ccc1Br (configuration not stated)	-121*
c1ccc2c(Nc3nc4c(s3)CCCC4)cccc2c1	-157*
Cn1cc(-c2nc3ccccc3[nH]2)c2ccccc21	-124*
Cc1ccc(NC(=O)C2Cc3ccccc3O/C2=N\O)cc1C (configuration not stated)	-127*
COC(=O)CSc1nc2cc(OC)ccc2cc1C#N	-133*
COc1ccc(Nc2nc(N)c(C(=O)c3ccc(F)cc3)s2)cc1	70
CC1(C)CC(=O)c2ccc(OCc3ccc([N+](=O)[O-])cc3)cc2O1	-151*
Cc1cccc(Nc2nc(-c3cccs3)cs2)n1	-91*
CCCN1C(=O)S/C(=C/c2ccc(N3CCOCC3)o2)C1=O	-83*
O=Cc1c(N2CCN(c3ccccc3)CC2)nc2ccccn2c1=O	-86*
O=C(/C(=C(\[O-])c1ccccc1)[n+]1ccc2ccccc2c1)c1ccccc1	-72*
CCN1CCN(Cc2ccc(OCc3ccccc3)cc2)CC1	-77*
CC(C)(C)N=Cc1cc(-c2ccccc2)sc1O	-162*
COc1ccc2cc(C3CC(c4cccs4)=NN3S(C)(=O)=O)c(Cl)nc2c1 (configuration not stated)	-62*
CCCNC(=O)c1oc2ccc3c(c2c1C)C=CC(C)(C)O3	-90*
NC(=O)COc1ccc2cc(-c3ccccc3)c(=O)oc2c1	-87*
O=C(Nc1nc2ccc(Cl)cc2s1)c1ccc(Br)o1	-237*
C=CCn1cccc(C(=O)Nc2ccc(N(C)C)cc2)c1=O	-104*
Cc1c(C(=O)Nc2nonc2-c2ccc(F)cc2)oc2ccc(F)cc12	54
SMILES	aSyn 5UTR act
O=C(Nc1ccccn1)c1ccc(C(=O)c2ccccc2)cc1	-108*
Cc1cc(C)nc(Nc2n[nH]c(-c3ccc(C(C)(C)C)cc3)n2)n1	-129*
N/C(=N\OC(=O)c1cc(Cl)ccc1Cl)c1ccccn1	-122*
COC(=O)c1c(-c2cccs2)csc1NC(=O)c1cccnc1	-87*
CC(=O)NCCc1nc2cc(NC(=O)c3ccccc3Cl)ccc2n1C	-62*
O=c1c(-c2ccc(Cl)cc2)c[nH]n1-c1ccccc1	-145*
COc1ccc(CNC(=O)Cn2ncn3cccc3c2=O)cc1	-78*
Nc1[nH]n(-c2ccccc2)c(=O)c1N=Nc1ccccc1	-138*
O=C(Nc1nc2ccsc2c(=O)s1)c1ccc(F)cc1	-158*
Cn1cnnc1SCC(=O)c1c[nH]c2ccccc12	-92*
Cc1ccc(-c2nnc(Cc3ccc(Cl)cc3)o2)cc1	-85*
Cc1nc2c(-c3ccc(F)cc3)cnn2c(N)c1-c1ccc(F)cc1	-150*
O=c1c2ccccc2nnn1COc1cccc2ccccc12	-147*
COc1cccc(C2=NN(S(C)(=O)=O)C(c3cccs3)C2)c1 (configuration not stated)	-107*
COCCNC(=S)NC(=O)c1ccc(C(C)(C)C)cc1	-91*
O=C(Cn1c2ccccc2c(=O)c2ccccc21)N/N=C/c1ccc(N2CCCC2)c([N+](=O)[O-])c1	111
COc1ccc2c(c1)CCC/C2=N\NC(=O)c1ccoc1C	-70*
Cn1c(=O)oc2cc(NC(=O)CCl)ccc21	-107*
Cc1ccc(OCCNC(=O)c2ccc(C)cc2)cc1	-148*
Cn1ccsc1=NC(=O)c1ccc([N+](=O)[O-])o1	-161*
Cc1csc(SCC(=O)Nc2ccc3c(c2)OCCO3)n1	-67*
COc1ccc2c(c1)Cc1sc(NC(=O)c3ccco3)nc1-2	-265*
Cc1nc2ccc(NC(=O)Cc3cccs3)cc2s1	-148*
CCOc1cccc(C(=O)Nc2cccc(-c3nnc(-c4ccccc4)o3)c2)c1	-77*
N#C/C(=C\c1ccc(OCc2ccc(C(=O)O)cc2)cc1)C(=O)N1CCOCC1	93
SMILES	aSyn 5UTR act
COc1cc(-c2nnn(CC(=O)NC3CCS(=O)(=O)C3)n2)ccc1OCc1ccccc1 (configuration not stated)	-126*
COc1cc2c(cc1NC(=O)CSc1ccccn1)oc1ccccc12	-281*
O=C(Nc1ccc(-c2nc3c(ccc4ccccc43)o2)cc1)c1ccco1	-165*
CCOC(=O)C1(Cc2ccccc2)CCCN(C(=O)c2cnn(CC)c2)C1 (configuration not stated)	-78*
Cc1ccccc1NC(=O)Cc1nc(CSc2nnc(-c3ccc4c(c3)OCO4)o2)cs1	-72*
CCCCOC(=O)/C(=C/c1cn(C)c2ccccc12)NC(=O)c1ccc(OC)cc1	-100*
Cc1cccc(NC(=O)c2sc3nc(-c4ccccc4)cn3c2C)n1	-124*
Cc1ccc(CONC(=O)c2ccccc2)cc1	-101*
Cc1ccc(NC(=O)c2ccc3nc(N4CCOCC4)sc3c2)c(Cl)c1	-68*
Cc1cc(N/N=C\c2ccccc2)nc(-c2ccccc2O)n1	-138*
Cc1ccc(NC(=S)NNC(=O)c2ccccc2OC(F)F)cc1	-87*
CCOc1ccc(-n2nc3ccc(N)cc3n2)cc1	73
O=C1/C(=N\S(=O)(=O)c2cccs2)C([n+]2cccc(Cc3ccccc3)c2)=C([O-])c2ccccc21	85
CCc1ccc(/C=C/c2c([N+](=O)[O-])c(=O)n(C)c(=O)n2C)cc1	-62*
Fc1ccccc1NC(=S)Nc1ccc(Br)cc1	-74*
CCSc1ncc(/C=N/Nc2ccccc2)n1C	-109*
CCOc1ccc2nc(NC(=O)COC)sc2c1	-97*
